PLAP act: PLAP enzyme activators, biochemical, luminescence, HTS; Alkaline phosphatase, placental type (Homo sapiens), P05187; purified PLAP enzyme, luminescent substrate read-out; active compounds read high; activation fold at 20 µM; 96,000 compounds, 1.2% hits; in the data active = activation fold above about 2
CYP2C9 act: human CYP2C9 activators, primary screen, biochemical, luminescence | activation factor at 5 µM | Cytochrome P450 2C9 (Homo sapiens), P11712 | 96,000 compounds, 1.4% hits | recombinant CYP2C9, luciferin-H conversion; active compounds read high; factor 1 = untreated enzyme, 0 = blocked;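 active = activation factor of 2 or more for CYP2C9 at a 5 µM dose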
CYP2C19 activ: human CYP2C19 activators, primary screen, biochemical, luminescence; Cytochrome P450 2C19 (Homo sapiens), P33261; recombinant CYP2C19, luciferin-H EGE luminescence; active compounds read high; 0 = fully inhibited enzyme, 1 = untreated enzyme; activation factor at 5 µM; 96,000 tested, under 10 active;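 active = activation factor of at least 2 at 5 µM in the primary screen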
Target sequence (P33261 whole entry, looked up): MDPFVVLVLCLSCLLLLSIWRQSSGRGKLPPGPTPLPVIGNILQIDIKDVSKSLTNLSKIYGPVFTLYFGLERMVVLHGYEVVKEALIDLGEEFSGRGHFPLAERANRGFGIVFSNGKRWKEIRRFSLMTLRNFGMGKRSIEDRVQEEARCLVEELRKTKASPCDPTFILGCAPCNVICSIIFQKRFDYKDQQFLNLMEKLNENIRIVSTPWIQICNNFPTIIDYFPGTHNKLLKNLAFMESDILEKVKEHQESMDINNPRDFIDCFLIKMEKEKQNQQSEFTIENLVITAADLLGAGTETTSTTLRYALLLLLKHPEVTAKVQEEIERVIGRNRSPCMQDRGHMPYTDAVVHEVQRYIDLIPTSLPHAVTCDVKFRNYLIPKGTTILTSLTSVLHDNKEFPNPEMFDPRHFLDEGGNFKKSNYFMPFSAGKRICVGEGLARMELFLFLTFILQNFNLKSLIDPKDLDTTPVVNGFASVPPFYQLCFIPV
CYP2C9 inhib: blockers of cytochrome P450 2C9 activity – biochemical, luminescence, ADME assay, primary screen; CYP2C9 Supersomes, luciferin-H conversion; inhibition, % at 5 µM; 96,000 compounds, 20% hits; AID 777, 2007;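 active = blocking of liver enzyme CYP2C9 beyond about 50% at 5 µM, limit read from the data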
CYP2C19 inhib: blockers of cytochrome P450 2C19 activity – biochemical, luminescence, ADME assay, primary screen | P33261 | inhibition, % at 5 µM | AID 778, 2007 | 96,000 compounds, 21% hits | CYP2C19 Supersomes, luciferin-H EGE luminescence, 30 min;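 active = CYP2C19 inhibition above a set limit at 5 µM in the primary screen, cut at about 50% in these data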
Of the large screens only hits and unclear results are named; the others gave an inactive call; ! = not confirmed by another sample. Most compounds without a hit are left out; they make up all but 31% or so of the library.

CN(C)CCCNCC(=O)Nc1ccccc1N1CCOCC1	CYP2C9 inhib 67.4
CC(C)(C)n1nnnc1C(c1cccs1)N1CCN(Cc2ccccc2)CC1 (configuration not stated)	none
COc1cc(NC(=O)c2cc3nc(-c4ccccc4)cc(-c4ccccc4)n3n2)cc(OC)c1OC	CYP2C9 inhib 64.5
NC(=O)SCC(=O)Nc1cccc(Cl)c1	none
COc1ccc(/C=C2\CCCC3C2=NN(C(=O)COC(=O)CNC(=O)c2ccccc2)C3c2ccc(OC)cc2)cc1 (configuration not stated)	CYP2C9 inhib 74
O=C(NCCn1ccc2ccccc21)c1ccc2c(c1)OCO2	CYP2C19 inhib 65
Cc1ccc(OCc2ccc(C(=O)N3CCOCC3)cc2)cc1C	CYP2C19 inhib 71
CC1=Nc2ccccc2/C1=C\c1nc(-c2ccc(F)cc2)oc1O	none
Cc1cc(C)c(OCC(=O)Nc2cccc(O)c2)cc1C	CYP2C19 inhib 75
COc1ccc(-n2nc(C(=O)NCC(=O)NCC3CCCO3)c3ccccc3c2=O)cc1Cl (configuration not stated)	CYP2C9 inhib 60.5
Cc1ccc(N=C/C(C(=O)C(F)(F)F)=C(\O)c2cccs2)cc1	none
CCCCNC(=O)c1onc(CSc2ccc(F)c(F)c2)c1C(=O)O	CYP2C9 inhib 72.9
C=CCn1c(=O)c2ccccc2n2c(SCc3nnc(-c4ccccc4Br)o3)nnc12	CYP2C9 inhib 64, CYP2C19 inhib 66
Cc1ccc(-n2c(O)c(/C=N/n3cnnc3)c3ccccc3c2=O)cc1	CYP2C9 inhib 90.7
CSc1oc(-c2ccco2)nc1S(=O)(=O)c1ccc(Br)cc1	none
O=S(=O)(c1ccccc1)c1ccc(NCc2ccco2)cc1	CYP2C19 inhib 67
COc1ccc(N2CCN(C(=O)CCCC3=NS(=O)(=O)c4ccccc4N3)CC2)cc1	none
CCOC(=O)N1CCN(c2nc(-c3ccc(OC)cc3)no2)CC1	none
CC1(C)Oc2ccc(C(=O)NC3CCCC3)cc2N(CC(=O)NC2CCCCC2)C1=O	CYP2C9 inhib 82
CC1(C)CC(=O)C2=C(C1)N(c1ccccc1)C(=O)CC2c1ccsc1 (configuration not stated)	CYP2C19 inhib 88
N#C/C(=C\N1CCOCC1)c1ccccc1	CYP2C19 inhib 57
COc1ccc(S(=O)(=O)N(Cc2cccs2)C2CCCC2)cc1	none
Cc1ccc2c(CSc3nc4nc(C)cc(C)n4n3)cc(=O)oc2c1	none
COC(=O)C1=C(C)OC(N)=C(C#N)C1c1cc(OC)c(OCC(N)=O)cc1Cl (configuration not stated)	none
CCOC(=O)CCCn1c(C)nc(=O)c(-c2ccccc2)c1C	none
CCOc1cc(CNC2CCCC2)cc(Cl)c1OCc1ccc(F)cc1	CYP2C19 inhib 95
COc1ccc(NC(=O)CSc2ncccc2C(=O)OC(C)C)cc1OC	CYP2C9 inhib 76.9, CYP2C19 inhib 92.0
COc1ccc(Cc2nc3ccc(S(N)(=O)=O)cc3[nH]2)cc1OC	none
CC(NC(N)=O)C(=O)OCc1ccc(Cl)cc1Cl (configuration not stated)	none
Cc1ccc(S(=O)(=O)N2CCC(C(=O)N[C@H](C(=O)N3CCN(C)CC3)C(C)C)CC2)cc1	none
CC1=Nc2ccc(C)cc2N(Cc2ccccc2)C(=O)C1	none
CCCN1C(=O)c2cc(C(=O)NCc3ccc(OC)cc3)ccc2C1O (configuration not stated)	none
COc1ccccc1CC1(C)NC(=O)N(CC(=O)Nc2cc(C)on2)C1=O (configuration not stated)	none
COc1ccc(C2C(C#N)=C(N)Oc3cc4c(cc32)OCO4)cc1 (configuration not stated)	CYP2C9 inhib 87, CYP2C19 inhib 87
CCc1ccccc1NC(=S)NCc1ccc2c(c1)OCO2	CYP2C19 inhib 60.8
CCOc1ccccc1NC(=O)CSc1nc2c(c(=O)n1C)SC(C)C2 (configuration not stated)	CYP2C9 inhib 61
CON(C)c1nc(Oc2ccc(=O)[nH]n2)nc(N(C)C)n1	none
C=CCSc1nnc(-c2ccccc2N=Cc2c(C)[nH]n(-c3ccccc3)c2=O)c(=O)[nH]1	PLAP act 2.2, CYP2C9 inhib 99
O=[N+]([O-])c1ccc(Cl)c(C2Nc3cccc4cccc(c34)N2)c1	none
COc1ccccc1NC(=O)CCN1CCN(CCC(=O)Nc2ccccc2OC)CC1	none
C=CCn1c(SCC(=O)Nc2sccc2C(N)=O)nc2sc(CC)cc2c1=O	CYP2C9 inhib 66
CCOC(=O)N1CCN(C(=O)CN(c2ccc(Cl)c(C(F)(F)F)c2)S(C)(=O)=O)CC1	CYP2C19 inhib 56.4
CS(=O)(=O)N(CC(=O)N1CCCC1)c1cc(Cl)c(Cl)cc1Cl	CYP2C19 inhib 90.3
COc1ccc2c(c1)C1NC(=S)N[C@@](C)(O2)C1C(=O)Nc1ccccc1 (some centres not stated)	none
COc1cccc(-c2cc(C(=O)Nc3c(C)nn(Cc4ccccc4)c3C)no2)c1	CYP2C9 inhib 53.6
O=C(Cn1nnc(-c2ccccc2)n1)N=Nc1c(O)[nH]c2ccccc12	none
N#CC1(Cc2ccccc2)c2ccccc2C=CN1C(=O)c1ccccc1 (configuration not stated)	CYP2C9 inhib 72, CYP2C19 inhib 93
CCN(CC)C(=O)C1CCN(S(=O)(=O)c2cccc3nonc23)CC1	CYP2C19 inhib 65
COc1cccc(CNc2cc(CSc3ccc(Cl)cc3)nc(C)n2)c1	PLAP act 2, CYP2C9 inhib 96, CYP2C19 inhib 94
Cc1cccc(NC(=O)Cn2cnc3ccc(S(=O)(=O)N4CCC(C)CC4)cc3c2=O)n1	none
CCOc1ccc(C2C(C#N)=C(N)N(c3sc4c(c3C#N)CCCC4)C3=C2C(=O)CCC3)cc1 (configuration not stated)	none
Cc1nc(SCC(O)CO)c([N+](=O)[O-])[nH]1 (configuration not stated)	none
CCOC(=O)c1cc2sc(C)cc2n1CC(=O)NCc1ccc(F)cc1	CYP2C19 inhib 72
CCOC(=O)c1c2ccc(OCC(=O)N/N=C/c3ccc(C)cc3)cc2n2ccccc12	CYP2C9 inhib 65
COc1ccc(OC)c(NC(=O)CC2C(=O)NCCN2C(=O)Nc2cccc(Cl)c2)c1 (configuration not stated)	PLAP act 2, CYP2C9 inhib 72
Cc1onc(-c2ccccc2Cl)c1C(=O)N1CCc2ccccc2C1	CYP2C19 inhib 54.2
COc1ccc(OCCSc2ncn[nH]2)cc1	none
Cc1cc(S(=O)(=O)N2CCN(c3c(C)cccc3C)CC2)ccc1F	CYP2C9 inhib 97.8, CYP2C19 inhib 97.2
COc1ccc(OC)c(N/C(=N\c2nc(C)cc(C)n2)NC(=O)c2ccco2)c1	CYP2C9 inhib 56.0
COc1ccc(C2=C(CN(C)C)C(c3ccccc3)c3ccccc3O2)cc1 (configuration not stated)	CYP2C9 inhib 76.9!, CYP2C19 inhib 67.9!
O=S(=O)(NCc1ccccc1)c1ccc(S(=O)(=O)N(Cc2ccccn2)Cc2ccco2)cc1	none

High-throughput results deposited in PubChem BioAssay by Sanford-Burnham Center for Chemical Genomics.
